MPTP block = permeability transition pore inhibition; 1.4% of 360,000 active; inhibition, % at 10 µM; isolated mouse mitochondria, Ca2+ swelling absorbance, 30 min;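 active = inhibition of 50% or more, scaled per plate between neutral and stimulator controls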;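 also: 0% = DMSO wells given calcium and 100% = 1 mM EGTA wells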
CSC inhib = cancer stem cell inhibition | inhibition, % at 7.5 µM | 1.1% of 300,000 active | cancer stem cell-like cells viability, luminescence; in the data active = inhibition above about 75%; tested in HMLE shEcad cells
Beta cell apopt = blocks beta cell apoptosis. protection from apoptosis, % (no concentration beside the values). 0.8% of 300,000 active. INS-1E cytokine-induced death, ATP luminescence, 48 h; percent of positive-control rescue, neutral wells zero;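 active = Every replicate reaches about 75%, or at least half do and their mean reaches it too, limit read from the data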;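 also: 0% = cytokine-treated negative control wells and 100% = positive control rescue; higher means more ATP so stronger rescue from cytokine killing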
Mdm2-MdmX inh = disrupts the human Mdm2-MdmX interaction; O15151+Q00987; SaOS-2 split-luciferase Mdm2/MdmX complementation, luminescence; inhibition, % at 8 µM; 3% of 330,000 active; AID 485346;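 active = inhibition of at least 50% at 8 µM in the primary screen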
Target sequence (O15151 whole entry, looked up): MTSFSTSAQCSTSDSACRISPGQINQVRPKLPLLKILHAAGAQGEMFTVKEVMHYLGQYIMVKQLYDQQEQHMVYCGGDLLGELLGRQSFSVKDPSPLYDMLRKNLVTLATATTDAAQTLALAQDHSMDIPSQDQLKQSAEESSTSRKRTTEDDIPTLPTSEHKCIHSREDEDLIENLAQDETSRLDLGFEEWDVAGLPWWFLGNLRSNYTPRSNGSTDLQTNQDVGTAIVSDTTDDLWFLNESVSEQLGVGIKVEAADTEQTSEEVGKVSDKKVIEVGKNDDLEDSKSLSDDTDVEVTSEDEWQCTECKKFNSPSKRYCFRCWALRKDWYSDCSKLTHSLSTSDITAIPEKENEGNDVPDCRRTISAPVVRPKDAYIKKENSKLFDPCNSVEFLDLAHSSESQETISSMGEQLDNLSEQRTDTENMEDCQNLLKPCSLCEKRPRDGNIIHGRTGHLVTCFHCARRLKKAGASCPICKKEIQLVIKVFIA
Target sequence (Q00987 whole entry, looked up): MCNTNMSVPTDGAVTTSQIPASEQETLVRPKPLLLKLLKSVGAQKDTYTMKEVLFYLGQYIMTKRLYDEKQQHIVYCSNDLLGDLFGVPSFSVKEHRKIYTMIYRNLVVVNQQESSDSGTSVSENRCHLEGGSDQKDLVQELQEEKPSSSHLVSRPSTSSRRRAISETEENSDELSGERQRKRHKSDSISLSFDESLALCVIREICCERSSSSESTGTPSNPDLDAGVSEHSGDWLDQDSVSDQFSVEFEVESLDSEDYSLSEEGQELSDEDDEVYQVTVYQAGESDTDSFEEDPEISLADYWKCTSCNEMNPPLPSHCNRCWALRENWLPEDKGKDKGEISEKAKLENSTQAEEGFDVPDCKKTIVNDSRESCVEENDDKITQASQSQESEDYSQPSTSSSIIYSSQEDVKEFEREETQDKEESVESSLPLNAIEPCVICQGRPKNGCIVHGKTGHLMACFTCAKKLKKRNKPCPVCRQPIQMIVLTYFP
Gli-Sufu block = blocks Gli-Sufu signaling in a luciferase reporter | Sufu-KO-LIGHT fibroblasts, Gli luciferase reporter luminescence | inhibition, % at 5 µM | 0.74% of 340,000 active;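 active = inhibition above about 55%, limit read from the data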;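 also: 0% = DMSO-treated cells and 100% = wells with medium but no cells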
GRIN3A LBD mod = modulators (binders) of human NR3A ligand-binding domain. NR3A LBD differential scanning fluorimetry, Tm shift; 0% = protein alone, 100% = glycine-bound protein. Tm shift relative to glycine control, % at 25 µM. 2.5% of 340,000 active. AID 1259313;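 active = melting temperature shift of at least 10% of the positive control shift, at one fixed dose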
Mdm2 MdmX conf = human Mdm2/MdmX binding inhibition, confirmed; shares compounds with Mdm2-MdmX inh; luminescent assay; inhibition, % at 8 µM; 55% of 10,000 active; AID 489028; in the data active = inhibition above about 40%
Full FLuc ctr = full-length luciferase inhibition in Mdm2/MdmX counter-screen; shares compounds with Mdm2-MdmX inh; AID 504607; 77% of 6,200 active; SaOS-2 full-length luciferase counterscreen, luminescence; inhibition, % at 8 µM;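 active = mean inhibition at 8 µM reaching about 37%, which flags the compound as non-specific, limit read from the data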;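 also: p53-null SaOS-2 cells with luciferase driven by a doxycycline-inducible promoter; compound on cells about two nights before reading with doxycycline added after day one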
* = called active by the depositor; · = not tested or not shown. Only some compounds are listed: those with a hit (about 6.6% of all), similar ones and a draw of the others.

SMILES	MPTP block	CSC inhib	Beta cell apopt	Mdm2-MdmX inh	Gli-Sufu block	GRIN3A LBD mod	Mdm2 MdmX conf	Full FLuc ctr
O=c1[nH]c(=O)n(-c2ccccc2)c(O)c1/C=C1/C(c2ccccc2)=Nc2ccccc21	1	88*	8	61*	-11	-11	62*	75*
C[n+]1c(-c2ccccc2)cc(-c2ccc(O)cc2)cc1-c1ccccc1	4	3	-6	16	11	0	·	·
CC1=CC(=C2C(=O)NC(=S)NC2=O)C=C(C(F)(F)F)N1C	-1	2	-3	-1	3	3	·	·
CC(C)c1ccc(N2C(=O)NC(=O)/C(=C\C=C\c3ccco3)C2=O)cc1	·	99*	-18	56*	4	-1	22	·
O=c1[nH]c(=S)[nH]c(O)c1N=Nc1ccc(S(=O)(=O)N2CCc3ccccc32)cc1	3	11	23	58*	-3	-2	23	·
CC(C)COC(=O)c1ccccc1C(=O)OCC(C)C	0	-1	-8	19	-3	0	·	·
COc1cc2c(cc1O)C[C@H]1NCCc3cc4c(c-2c31)OCO4	0	65	29	61*	-7	-11	39	41*
COc1ccc(N2C(=O)/C(=C/c3cccs3)C(=O)NC2=S)cc1	1	44	-5	0	2	3	·	·
COc1cc2c(cc1OC)-c1c3c(cc4c1[C@@H](C2)N(C)CC4)OCO3	2	·	61	54*	-2	-5	48*	40*
COC(=O)C1=C(c2ccc(OCc3ccccc3)cc2)C[C@@H]2CC[C@H]1N2C	0	·	·	·	·	·	·	·
Cc1[nH]c2ccc(OC(F)(F)F)cc2c1CCNCc1ccc(Cl)cc1	2	104*	21	83*	18	-2	51*	48*
COc1ccc(-[n+]2c(-c3ccccc3)cc(-c3ccccc3)cc2-c2ccccc2)cc1	·	42	111*	87*	83*	-3	88*	14
COCCOC(=O)C1=C(N)Oc2c(c(=O)oc3ccccc23)[C@@]12C(=O)Nc1ccccc12	2	-14	-4	-9	5	0	·	·
Brc1ccc2[nH]cc(/C=N/N3CCCCC3)c2c1	2	9	-4	7	-3	2	·	·
Cc1c(C(=O)c2cccc3ccccc23)c2cccc3c2n1[C@H](CN1CCOCC1)CO3	-1	100*	·	91*	-4	-7	57*	93*
CCCCCCn1c(N)c(C(=O)NCCN2CCOCC2)c2nc3ccccc3nc21	1	111*	-3	58*	-9	-4	32	·
C[C@@H]1C[C@H]2OC(=O)C3(CO3)[C@H]2[C@H](O)[C@]2(C)C(=O)C3OC3[C@@H]12 (stereo partly drawn)	·	58	-8	51*	·	·	36	21
COC(=O)C1=C(c2ccccc2OCc2ccccc2)C[C@@H]2CC[C@H]1N2C(=O)NCc1ccc(N(C)C)cc1	0	47	-5	62*	9	-1	1	·
CCCCCCCSc1cc(OC)c(CCNC)cc1OC	11	41	-2	53*	10	-1	26	·
Clc1ccccc1CN1CCN(c2cccc3[nH]ccc23)CC1	-1	23	2	-3	-16	2	·	·
CCOC(=O)C1=C(NC(=S)NC(=O)c2ccccc2)c2ccccc2CC12CCCC2	-1	·	·	·	-1	0	·	·
CCOc1cc2c(cc1OCC)-n1cccc1C(c1ccc(OC)c(O)c1)NC2 (stereo not drawn)	0	2	2	27	1	-1	·	·
COc1cccc(NP2(=O)OCC(C)([N+](=O)[O-])CO2)c1 (stereo not drawn)	1	·	·	·	-4	-4	·	·
O=c1c2ccccc2nc(/C=C/c2ccc(O)cc2)n1-c1ccc(O)cc1	0	14	4	27	-10	-21	·	·
C=C1C(=O)O[C@@H]2C[C@@H](C)[C@@H]3C=CC(=O)[C@@]3(C)[C@@H](O)[C@H]12	-2	52	112*	95*	97*	1	99*	51*
SMILES	MPTP block	CSC inhib	Beta cell apopt	Mdm2-MdmX inh	Gli-Sufu block	GRIN3A LBD mod	Mdm2 MdmX conf	Full FLuc ctr
N#Cc1cc2c(nc1SCC(=O)Nc1ccc(Cl)cc1)C1CCN2CC1	1	-5	7	-84	-10	0	·	·
C[C@@H]1O[C@@H](O[C@@H]2C=C3CCC4C(CC[C@]5(C)[C@@H](c6ccc(=O)oc6)CC[C@]45O)[C@@]3(C)CC2)[C@H](O)[C@H](O)[C@H]1O (stereo partly drawn)	-1	101*	12	83*	1	0	81*	49*
O=C(/C=C/c1ccc2c(c1)OCO2)c1c(O)n(CCc2ccccc2)c(=O)[nH]c1=O	-10	56	-12	65*	4	-5	26	·
COC(=O)C1=C(c2ccc(F)cc2OCc2ccccc2)C[C@@H]2CC[C@H]1N2C(=O)NCCOc1ccccc1Cl	0	23	4	57*	28	1	29	·
CN1C(=O)/C(=C/c2cccn2-c2ccc3ccccc3c2)C(=O)NC1=S	4	43	-12	100*	0	-1	24	·
Cc1nccc2c1[nH]c1ccc(Br)cc12	1	-2	-2	37	1	-1	·	·
CC12CCC3C(CC=C4CC(O)CCC43C)C1C/C(=C\c1ccccc1F)C2=O (stereo not drawn)	0	99*	-2	78*	1	5	27	·
C[C@@H]1CN([C@H](C)CO)C(=O)CCCn2nncc2CO[C@H]1CN(C)C(=O)Oc1cccc2ccccc12	1	·	·	·	·	·	·	·
CCC(=O)OC1(c2ccccc2)CCN(C)CC1C (stereo not drawn)	-2	-12	2	36	7	-1	·	·
CCn1c(O)c(N=Nc2ccc(S(=O)(=O)N3CCOCC3)cc2)c(=O)n(CC)c1=S	4	15	-8	58*	2	1	21	·
CN1CC=C(c2c[nH]c3ccccc23)CC1	-2	-5	0	9	2	5	·	·
Cc1nc2sccc2c(=O)n1-c1ccccc1Cl	0	4	-5	6	3	-2	·	·
O=C(CCl)Nc1nccs1	0	7	0	20	0	1	·	·

Screening data as filed in PubChem BioAssay.
